Active and inactive are the calls of the source. How the source made its calls: active means hit-call score of the fitted dose curve at least 0.9, where 1 is the maximum; inactive means score below 0.9.
Assay: ATG_EGR_CIS: Attagene CIS-FACTORIAL HepG2 Assay for human Early Growth Response 1 (EGR1) (AID 2282938)
Conditions: HepG2 Attagene CIS-FACTORIAL EGR reporter mRNA; actives raise or lower the signal
Description: ATG_CIS is a cell-based, multiplexed-readout assay that uses HepG2, a human liver cell line, with measurements taken at 24 hours after chemical dosing in a 24-well plate.ATG_EGR_CIS is one of 52 assay component(s) measured or calculated from the ATG_CIS assay. It is designed to make measurements of mRNA induction, a form of inducible reporter, as detected with fluorescence intensity signals by Reverse transcription polymerase chain reaction (RT-PCR) and Capillary electrophoresis technology.Data from the assay component ATG_EGR_CIS was analyzed into 1 assay endpoint. This assay endpoint, ATG_EGR_CIS, was analyzed with bidirectional fitting relative to DMSO as the negative control and baseline of activity. Using a type of inducible reporter, measures of mRNA for gain or loss-of-signal activity can be used to understand the reporter gene at the transcription factor-level as they relate to the gene EGR1. Furthermore, this assay endpoint can be referred to as a primary readout, because this assay has produced multiple assay endpoints where this one serves a reporter gene function. To generalize the intended target to other relatable targets, this assay endpoint is annotated to the dna binding intended target family, where the subfamily is zinc finger.
Human liver HepG2 cells are transiently transfected with multiple reporter transcription units (MRTUs) in 6-well plates using FuGene 6 reagent (Roche; 3 ml FuGene/1 mg DNA). The MRTU constructs are regulated by a cis-regulating element (promoter). […] A major difference between the CIS and TRANS system is that in CIS activities of endogenous TFs are measured, whereas the TRANS assay evaluates changes in activities of exogenous, chimeric NR-Gal4 proteins. […] At the end of 24 hour incubation, total RNA was isolated using TriZol reagent (Invitrogen). The isolated RNA is then reverse-transcribed using oligo(dT) primer and Mo-MLV reverse transcriptase (Invitrogen) with DNAse I (Ambion) treatment for 30 min. The one-tenth of the produced cDNA was amplified by PCR using Taq DNA polymerase (Invitrogen) and two reporter sequence-specific primers. The PCR products were fluorescently labeled by primer extension with 6-arboxyfluorescein (6-FAM) 5'-labeled reporter sequence-specific primer (2 min at 95 C, 20 s at 68 C and 10 min at 72 C) and these products were digested with 5U of HpaI (New England Biolabs) for 2h at 37 C. The fragments were purified using Qiaquick PCR columns (Qiagen), analyzed on an ABI 3130xL genetic analyzer (Applied Biosystems) with peak positions identified by using a set of X-rhodamine (ROX)-labeled MapMarker1000 molecular weight standards (BioVentures). The raw capillary electrophoresis data was processed using Attagraph software (Attagene).
For `Clc1sc(Cl)c(Cl)c1Cl`, the outcome was “inactive”.
In the case of `Nc1ccc(S(N)(=O)=O)cc1`, the outcome is reported as “inactive”.
For `S=C(S)NCCNC(=S)S`, the outcome was “inactive”.
In the case of `CC(=O)Nc1ccccc1O`, the outcome is reported as “inactive”.
For `CO[Si](C)(OC)c1ccccc1`, the outcome was “inactive”.
With `O=C1CCCCCCCCCCOCCCCO1` the outcome was “inactive”.
With `CCCCCOC(=O)CCC` the outcome was “inactive”.
With `COCCCOc1ccnc(CS(=O)c2nc3ccccc3[nH]2)c1C` (stereo not given) the outcome was “inactive”.
In the case of `CCOC(=S)SSC(=S)OCC`, the outcome is reported as “inactive”.
For `CCCC(=O)c1cc(O)c(O)cc1O`, the outcome was “inactive”.
With `CNCCCC12CCC(c3ccccc31)c1ccccc12` the AC50 was 15.7 µM (active).
With `CC(=O)O[C@]1(C(C)=O)CC[C@H]2[C@@H]3C[C@H](C)C4=CC(=O)CC[C@]4(C)[C@H]3CC[C@@]21C` the outcome was “inactive”.
With `CC1CC(OC(=O)c2ccccc2O)CC(C)(C)C1` (stereo not given) the outcome was “inactive”.
For `O=C(O)c1cn(-c2ccc(F)cc2)c2cc(N3CCNCC3)c(F)cc2c1=O`, the outcome was “inactive”.
For `CCOC(=O)c1ccccc1OC`, the outcome was “inactive”.
For `CCCCc1ccc(N)cc1`, the outcome was “inactive”.
In the case of `NCCNCCN`, the outcome is reported as “inactive”.
In the case of `OC[C@H]1O[C@H](O[C@]2(CCl)O[C@H](CCl)[C@@H](O)[C@@H]2O)[C@H](O)[C@@H](O)[C@H]1Cl`, the outcome is reported as “inactive”.
With `CC1(C)C(=O)N(Br)C(=O)N1Cl` the outcome was “inactive”.
For `COc1ccc(OC)c(OC)c1`, the outcome was “inactive”.
For `CC(=O)c1c(C)cc(C(C)(C)C)cc1C`, the outcome was “inactive”.
With `Cc1c(Cl)c(=O)oc2cc(O)ccc12` the outcome was “inactive”.
For `C=C(C)C(=O)O[C@H]1C[C@@H]2CC[C@@]1(C)C2(C)C`, the outcome was “inactive”.
In the case of `COc1cc2ncnc(Nc3cccc(Cl)c3)c2cc1OC`, the AC50 is reported as 19.5 µM (active).
In the case of `CCCCCCCCCCCCCC(=O)O`, the outcome is reported as “inactive”.
For `C[C@H]1C[C@H]2[C@@H]3CCC4=CC(=O)C=C[C@]4(C)[C@@]3(F)[C@@H](O)C[C@]2(C)[C@@]1(O)C(=O)COP(=O)(O)O`, the outcome was “inactive”.
With `C=COCCOCCOCCOC=C` the outcome was “inactive”.
For `OCc1cccnc1`, the outcome was “inactive”.
In the case of `C=C(C)C(=O)OCCOC(=O)CC(C)=O`, the outcome is reported as “inactive”.
In the case of `CCCCN`, the outcome is reported as “inactive”.
For `CC(C)C1CCC(O)CC1` (stereo not given), the outcome was “inactive”.
With `NCCCN1CCOCC1` the outcome was “inactive”.
For `Nc1nc2ccc([N+](=O)[O-])cc2s1`, the outcome was “inactive”.
In the case of `O=Cc1ccc(Cl)c([N+](=O)[O-])c1`, the AC50 is reported as 129 µM (active).
With `Cc1ccc(S)cc1` the outcome was “inactive”.
In the case of `COc1ccc(O)cc1`, the outcome is reported as “inactive”.
With `O=C1CCc2ccccc2O1` the outcome was “inactive”.
For `OCCOCCOCCOCCO`, the outcome was “inactive”.
For `CC(C)c1cccc(O)c1`, the outcome was “inactive”.
In the case of `CCCCCC(CO)CCC` (stereo not given), the outcome is reported as “inactive”.

Reference: PubChem BioAssay (EPA / NIEHS)
